The source of these data is PubChem BioAssay (NCATS).

Where “and” joins values, the source holds several entries; their conditions need not be identical. Equal values may be shown once. Records with an inconclusive call do not appear. A call without a number means that no potency is given here. A number with no mark means an inactive call. Calls of active or inactive are those of the source. The call rests on the fitted dose curve; in most records, active means well fitted cell-killing curve with a large enough effect; inconclusive means small, poorly fitted or top-dose-only effect; inactive means no such curve, though single readings can be large or run the other way.
Potency means the concentration at half of the fitted maximal effect.

The test can be described thus: qHTS of pediatric cancer cell lines to identify multiple opportunities for drug repurposing: Primary screen for OHS-50 cells (AID 1347103). Further: nearly all actives have a fitted effect of over 40% in size. The note with it: OHS-50 osteosarcoma viability, CellTiter-Glo luminescence, 48 h; series mostly up to 57.3 µM; activity change, negative = cytotoxic: at the top concentration. From the text: Drug repurposing or repositioning has been offered as a strategy for drug development in oncology programs. This approach has special potential for childhood cancers and other rare or orphan diseases, where the expected return on new drug development has been a disincentive to pharmaceuticals.
In this project we exploit the poly-pharmacology of drugs to discover new indications via phenotypic screening of a panel of 19 well-characterized cell lines derived from solid tumors seen in children and adolescents. The goal is to identify approved drugs with previously unrecognized anticancer properties that has the potential to reveal new mechanisms and biological processes involved in carcinogenesis or drug resistance. We employed a titration-based paradigm (quantitative high-throughput screening or qHTS), where all compounds were tested at multiple concentrations for their effect on cell viability. Concentration-response curves (CRCs) were derived directly from the primary screen, and both potency and efficacy values were used to identify compounds with robust bioactivity profiles. We screened the NIH Chemical Genomics Center (NCGC) Pharmaceutical Collection (NPC) and Mechanism Interrogation Plate (MIPE) small molecule collections of approved and investigational compounds against these cell lines; and measured metabolically active cells after 48 hours of compound treatment as a proxy for cell viability.
Assay Submitter: Nathalia J. Martinez, National Center for Advancing Translational Sciences, National Institutes of Health, Rockville, MD, USA; email: natalia.martinez@nih.gov
[1] Shen, M et al. Quantitative high-throughput phenotypic screening of pediatric cancer cell lines identifies multiple opportunities for drug repurposing. Oncotarget 2017 Dec 19;9(4):4758-4772. PMID 29435139.
The cells were obtained from University of North Carolina (UNC), Pediatric Preclinical Testing Program (PPT), and Coriell Institute (CI).
qHTS cell viability assay:
Cells were assayed in growth media at a density of 500-1,000 cells/well. Five microliters of cells were dispensed into 1,536-well, white, solid-bottom, TC-treated plates (Greiner Bio One) using a multidrop dispenser and incubated at 37 degrees C, 5% CO2, under a humidified atmosphere for 5 hours. Twenty-three nanoliters of compounds and controls (neutral control DMSO or positive control bortezomib at final concentration of 2.3 µM) were subsequently transferred by Kalypsys pintool. For primary screens, the MIPE collection was tested at 11-point dilutions (final concentrations range from 0.78 nM to 46 µM) and the NPC collection at 8-point dilutions (final concentrations range from 0.59 nM to 46 µM). Compounds tested in follow-up screens were assayed at 11-point dilutions. Cells were incubated for 48 hours, followed by addition of 3 µL of CellTiter-Glo (Promega). After a 15 min incubation at room temperature, samples were analyzed for luminescence intensity using a ViewLux High-throughput CCD imager equipped with clear filters.
For `CC1(C)[C@H](C(=O)O)N2C(=O)C[C@H]2S1(=O)=O`, the Potency result was “inactive”.

For `Cn1nnc2c(C(N)=O)ncn2c1=O`, the Potency result was “inactive”.

Consider `COc1cnc(NS(=O)(=O)c2ccc(N)cc2)nc1`, for which the “activity change, negative = cytotoxic” value is 15.8%.

Regarding `CC(N)C12CC3CC(CC(C3)C1)C2` (stereo not given), the Potency entry is “inactive”.

In the case of `CN1CCCC(n2nc(Cc3ccc(Cl)cc3)c3ccccc3c2=O)CC1` (stereo not given), the Potency was 27.6 µM (active) and 968 nM (active).

Regarding `COCCCOc1cc(C[C@@H](C[C@H](N)[C@@H](O)C[C@H](C(=O)NCC(C)(C)C(N)=O)C(C)C)C(C)C)ccc1OC`, the Potency entry was “inactive”.

On to `CCc1c2c(nc3ccc(OC(=O)N4CCC(N5CCCCC5)CC4)cc13)-c1cc3c(c(=O)n1C2)COC(=O)[C@]3(O)CC`, for which the Potency was 0.769 µM (active).

With `Cc1cccc(N(C)C(=S)Oc2ccc3ccccc3c2)c1`, the Potency was 24.6 µM (active).

Turning to `CC(C)(C)C(=O)OCOP(=O)(COCCn1cnc2c(N)ncnc21)OCOC(=O)C(C)(C)C`, the Potency was 6.17 µM (active) and 30.6 µM (active).

For the molecule `CC(=O)[C@H]1CC[C@H]2[C@@H]3CCC4=CC(=O)CC[C@]4(C)[C@H]3CC[C@]12C`, the Potency was 19.3 µM (active).

In the case of `O=C(NCC1CN(c2ccc(N3CCOCC3=O)cc2)C(=O)O1)c1ccc(Cl)s1` (stereo not given), the Potency entry is “inactive”.

As to `C#CCN[C@@H]1CCc2ccccc21`, the “activity change, negative = cytotoxic” value was 18.5%.

In the case of `CCn1cc(C(=O)O)c(=O)c2cc(F)c(N3CCNCC3)cc21`, the Potency entry was “inactive”.

Take `COc1cc(NS(=O)(=O)c2ccc(N)cc2)nc(OC)n1`: the Potency result is “inactive”.

`Cn1c(=O)c2c(ncn2CC(O)CO)n(C)c1=O` (stereo not given): the Potency entry is “inactive”.

In the case of `COc1ccc2cc3[n+](cc2c1OC)CCc1cc2c(cc1-3)OCO2`, the Potency was 4.37 µM (active) and 7.69 µM (active).

As for `Cc1ccnc2c1NC(=O)c1cccnc1N2C1CC1`, the Potency entry was “inactive”.

On to `CN(C)CCc1c[nH]c2ccc(C[C@H]3COC(=O)N3)cc12`, for which the Potency result was “inactive”.

`CCn1cc(C(=O)O)c(=O)c2cc(F)c(N3CCNCC3)nc21`: the Potency entry was “inactive”.

With `COC(=O)Nc1nc2ccc(Sc3ccccc3)cc2[nH]1`, the Potency is 1.23 µM (active) and 3.06 µM (active).

For `Cc1cccc(Nc2ccncc2S(=O)(=O)NC(=O)NC(C)C)c1`, the Potency result is “inactive”.

For `N[C@@H](Cc1ccc(O)c(O)c1)C(=O)O`, the “activity change, negative = cytotoxic” value is -11.4%.

For the molecule `CN1CCN(c2c(F)cc3c(=O)c(C(=O)O)cn(CCF)c3c2F)CC1`, the Potency result is “inactive”.

Regarding `CC1=C(C(=O)O)N2C(=O)[C@@H](NC(=O)C(N)c3ccccc3)[C@H]2SC1` (stereo not given in full), the “activity change, negative = cytotoxic” value was 19.4%.

For the molecule `CC(C)C[C@H](NC(=O)[C@H](CCc1ccccc1)NC(=O)CN1CCOCC1)C(=O)N[C@@H](Cc1ccccc1)C(=O)N[C@@H](CC(C)C)C(=O)[C@@]1(C)CO1`, the Potency is 61.7 nM (active) and 109 nM (active).

Turning to `C[C@]12C=CC(=O)C=C1CC[C@@H]1[C@@H]2C(=O)C[C@@]2(C)[C@H]1CC[C@]2(O)C(=O)CO`, the Potency result is “inactive”.

Take `S=P(N1CC1)(N1CC1)N1CC1`: the Potency is 24.3 µM (active).

Consider `O=S(=O)(O)CCS`, for which the “activity change, negative = cytotoxic” value is 11.7%.

As for `CCOCC(O)COc1ccc(NC(=O)CC[S+](C)C)cc1` (stereo not given), the Potency result was “inactive”.

Regarding `C[C@@H]1C[C@H]2[C@@H]3CCC4=CC(=O)C=C[C@]4(C)[C@@]3(Cl)[C@@H](O)C[C@]2(C)[C@@]1(OC(=O)c1ccco1)C(=O)CCl`, the Potency is 15.5 µM (active) and 15.3 µM (active).

Turning to `CC(C)(Sc1cc(C(C)(C)C)c(O)c(C(C)(C)C)c1)Sc1cc(C(C)(C)C)c(O)c(C(C)(C)C)c1`, the “activity change, negative = cytotoxic” value is -7.14%.

In the case of `NC(=O)c1cccnc1`, the Potency entry was “inactive”.

On to `OC(Cn1cncn1)(Cn1cncn1)c1ccc(F)cc1F`, for which the Potency entry is “inactive”.

With `Nc1ccc(S(=O)(=O)Nc2ccccn2)cc1`, the Potency entry is “inactive”.

Turning to `CCN(C)C(=O)Oc1cccc([C@H](C)N(C)C)c1`, the Potency result is “inactive”.

Regarding `COc1cc2ncnc(Nc3cccc(Cl)c3)c2cc1OC`, the Potency was 24.3 µM (active).

`CN(C)c1ccc(C(=C2C=CC(=[N+](C)C)C=C2)c2ccc(N(C)C)cc2)cc1`: the Potency is 978 nM (active) and 217 nM (active).

Regarding `Nc1[nH]c(=O)ncc1F`, the Potency entry is “inactive”.

Turning to `Cc1nnc(C(=O)NC(C)(C)c2nc(C(=O)NCc3ccc(F)cc3)c(O)c(=O)n2C)o1`, the Potency entry is “inactive”.

Consider `CNC(=O)c1cc(Oc2ccc(NC(=O)Nc3ccc(Cl)c(C(F)(F)F)c3)cc2)ccn1`, for which the Potency is 15.3 µM (active) and 15.5 µM (active).
